Screening data as filed in PubChem.
TDP1 cell noCPT – qHTS for Inhibitors of human tyrosyl-DNA phosphodiesterase 1 (TDP1): qHTS in cells in absence of CPT; DT40 Tdp1-/- hTDP1 cells, no CPT, ATP luminescence, 48 h; Potency, µM (series often up to 46.2 µM), for inactives: at the top dose activity change, negative = growth inhibition, hits mostly inhibitors; actives 15% (n = 420,000); AID 686978, 2013; also: potency is read from the fitted curve at half-maximal effect; % is scaled to controls: 0 for no effect and ±100 for the full control effect; nearly all actives have a fitted effect of over 55% in size
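Luminescent ATP content (CellTiter-Glo) served as the growth readout. Knockout chicken DT40 cells expressing human TDP1 were exposed to compounds without camptothecin for a minimum 48 hr at 37 °C.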
TDP1 cell CPT – qHTS for Inhibitors of human tyrosyl-DNA phosphodiesterase 1 (TDP1): qHTS in cells in presence of CPT; chicken DT40 Tdp1-/-;hTDP1 cells + 20 nM CPT, ATP luminescence, 48 h; Potency, µM (highest dose often 46.2 µM), inactives show top-dose activity change, negative = growth inhibition, most hits filed as inhibitors; actives 12% (n = 420,000); AID 686979, 2013; also: potency is read from the fitted curve at half-maximal effect; % is scaled to controls: 0 for no effect and ±100 for the full control effect; nearly all actives have a fitted effect of over 55% in size
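Chicken DT40 Tdp1-/- cells stably complemented with human TDP1 were seeded at 400 cells/well in medium containing 20 nM camptothecin, exposed to pin-transferred compounds, and grown at 37 °C for at least 48 hr. Viability was read as ATP luminescence.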
BCR signal inh – qHTS Assay to Find Inhibitors of Chronic Active B-Cell Receptor Signaling. ABC-DLBCL IkBa-CBG/CBR reporter, luminescence ratio, 4 h. Potency, µM (highest dose often 46.1 µM), inactives show at the top dose activity change, negative = inhibition, actives largely listed as inhibitors. actives 0.05% (n = 340,000). AID 493014, 2011; active = well fitted inhibition curve with a large enough effect in the signal ratio, with a control signal flat, not every such curve was filed as active; inconclusive = small, poorly fitted or top-dose-only effect, or effect the other way, or a change in a side signal; the % refers to the signal ratio;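 also: potency is read from the fitted curve at half-maximal effect; plate controls were basal doxycycline-induced cells for no effect and cells given 10 µM MG132 for full effect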
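TMD8 ABC-DLBCL cells carrying doxycycline-inducible green luciferase fused to IkappaBalpha plus unfused red luciferase were exposed to compounds (up to 46 uM) for 4 hrs at 37C. Activity came from the overlap-corrected green/red luminescence ratio.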
SW480 rereplic – A quantitative high throughput screen for small molecules that induce DNA re-replication in SW480 colon adenocarcinoma cells; SW480 DNA re-replication, Hoechst DNA content imaging, 48 h; actives 1.8% (n = 340,000); Potency, µM (top dose mostly 46.1 µM), without a hit: at the top dose re-replication activation, hits mostly activators; also: potency is read from the fitted curve at half-maximal effect; % of control where 0% means no effect; nearly all actives have a fitted effect of over 55% in size
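Per well, 250 cells were exposed to pinned compound for 48 hr. Nuclear DNA was visualised with Hoechst (40 min, 37 C) and total object intensity recorded by fluorescence scanning.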
MCF10A rerep – A quantitative high throughput screen for small molecules that induce DNA re-replication in MCF 10a normal breast cells. MCF 10A DNA re-replication, Hoechst nuclear intensity, 48 h. Potency, µM (top dose mostly 46.1 µM), for inactives: top-dose activity, positive = re-replication, usual class: activators. actives 2.9% (n = 350,000); also: potency is read from the fitted curve at half-maximal effect; % of control where 0% means no effect; nearly all actives have a fitted effect of over 50% in size
IL1B secr inh – qHTS for Inhibitors of Inflammasome Signaling: IL-1-beta AlphaLISA Primary Screen | actives 4.7% (n = 360,000) | AID 743279, 2014 | THP-1 LPS/ATP IL-1B secretion, AlphaLISA, 16 h; hits give low values | activity change, % at 57.5 µM; in the data active = activity change below about -50%; inconclusive = mostly about -30% to -49%; also: % is scaled to controls: 0 for no effect and ±100 for the full control effect
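Secreted IL-1B measured by AlphaLISA bead assay after 16 h compound exposure of THP-1 cells; compounds (final up to 57.5 uM) added 1 h before LPS (250 ng/mL) and ATP (1.25 mM) stimulation; lower signal means less secretion.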
* = called active by the depositor; ? = inconclusive; . = not tested or not shown. Most compounds without a hit are left out; they make up all but 19% or so of the library. Unless noted, calls follow the shape of the dose curve; as a rule, active = well fitted curve in the direction sought with a large enough effect; inconclusive = small, poorly fitted or top-dose-only effect, or another doubt; inactive = no such curve, though single readings can be large; an effect the other way counts as inactive or inconclusive.

SMILES	TDP1 cell noCPT	TDP1 cell CPT	BCR signal inh	SW480 rereplic	MCF10A rerep	IL1B secr inh
CN1CC(=O)NC1=NC(=O)c1ccc(Cl)c(S(=O)(=O)N2CCCCCC2)c1	8.2µM*	?	-12%	19%	?	4
O=C(Nc1ccc(N2CCN(C(=O)c3ccc(Cl)cc3)CC2)cc1)c1ccc2c(c1)OCCO2	23µM*	13µM*	?	2%	6%	-61*
CC(C)Oc1ccc(CNC(=O)C2=Cc3ccccc3OC2)cc1	?	21µM*	.	.	.	.
O=C(c1ccncc1)N1CCC2(CCCN(c3ccncc3)C2)CC1	-18%	8%	.	.	.	.
O=C(Nc1ccccc1F)c1ccc2ncsc2c1	-24%	-14%	?	4%	0%	-21
COc1ccc(S(=O)(=O)Nc2ccc(F)c(Cl)c2)cc1OC	?	-13%	-7%	-1%	-1%	18
O=C(COc1ccccc1)N1CCCC1	2%	-2%	9%	-4%	-4%	14
CCCN(CCC)C(=O)c1nn(C)c2c1CSc1ccc(C)cc1-2	18µM*	?	.	.	.	.
COc1ccc(N/C(C)=C/C(=O)c2ccccc2)cc1	-21%	-22%	?	-11%	12%	-1
CC1(C(=O)Nc2ccc3c(c2)OCCO3)CN(S(C)(=O)=O)CC(=O)N1C1CCCCCC1 (configuration not stated)	-6%	15%	.	.	.	-8
CCOc1cc(CNCc2ccc3c(c2)OCO3)ccc1OC	-21%	-20%	-2%	-15%	0%	-12
COc1ccc(S(=O)(=O)N2CCOCC2)cc1NC(=O)CSc1nnc(N)s1	-16%	2%	7%	-3%	1%	14
COc1ccc(-c2onc(C)c2C)cc1S(=O)(=O)N1CCN(c2cc(C)ccc2C)CC1	21µM*	?	.	.	.	.
CC(OC(=O)c1cc2sccc2n1C)C(=O)NCCc1ccccc1 (configuration not stated)	18µM*	15µM*	-3%	?	?	6
CC(CCCCCCCCC(=O)O)N(CCO)C(=O)OC(C)(C)C (configuration not stated)	-22%	?	2%	-3%	0%	30
O=C(Nc1ccc2nc(SCC(=O)N3CCCc4ccccc43)sc2c1)c1ccccc1	18µM*	21µM*	.	.	.	.
c1ccc(-c2nc(-c3ccncc3)no2)cc1	-19%	-20%	.	-1%	0%	13
CCOC(=O)N1CCN(C(=O)c2ccc3c(c2)sc2nc(-c4ccccc4)cn23)CC1	?	?	-1%	1%	?	-12
CC(=O)Oc1ccc2nonc2c1OC(C)=O	5.6µM*	5.6µM*	.	.	.	.
Cc1cccc(N2CCN(C(=O)c3cccc(S(=O)(=O)N4CCOCC4)c3)CC2)c1C	?	?	4%	?	?	-20
CCN1C(=O)c2ccccc2Sc2ccc(NC(C)=O)cc21	-2%	1%	.	.	.	.
O=S(=O)(c1cccs1)N1CCN(CC(O)COc2cccc(Br)c2)CC1 (configuration not stated)	?	21µM*	?	?	14%	-9
O=C(c1ccc(S(=O)(=O)NCc2ccco2)cc1)N1CCN(Cc2ccc3c(c2)OCO3)CC1	16µM*	?	-1%	-2%	?	-10
CCOC(=O)COc1cc(N2C(=O)CSCC2=O)c(Cl)cc1Cl	-4%	-8%	?	-1%	-7%	-99*
COc1ccc(F)cc1-c1cc(C(=O)Nc2cccnc2)[nH]n1	-10%	-3%	.	.	.	-9
SMILES	TDP1 cell noCPT	TDP1 cell CPT	BCR signal inh	SW480 rereplic	MCF10A rerep	IL1B secr inh
Cc1ccccc1NC(=O)C(=O)NCC1(c2ccccc2)CCCC1	16µM*	?	.	.	.	.
COc1cc(C2CC(=O)Nc3c2c(=O)[nH]c2ncnn32)ccc1O (configuration not stated)	-15%	-1%	.	.	.	.
COCCCNc1ccn2nc(-c3ccc(OCCN4CCOCC4)cc3)cc2n1	12µM*	?	.	.	.	-23
CCCCNC(=O)[C@@H]1CC=C[C@@H]2CCN(Cc3ccccc3)C(=O)[C@@H]21	-62%	-64%	.	.	.	.
CCCCOc1ccc(C(=O)NCC(=O)NCC(=O)OCC)cc1	?	16µM*	6%	29%	?	20
CC(C)NC(=O)CSc1c2c(nc3ccccc13)CCCC2	?	-2%	?	-3%	1%	34
CCC(CC)C(=O)c1c[nH]c(C(=O)NCc2ccccn2)c1	-16%	6%	?	5%	-8%	-59*
C=CCOc1ccc(/C=C/C(=O)OCC(=O)NCc2ccco2)cc1	?	-10%	7%	-21%	?	3
COc1cc2c(NC3CCN(C)CC3)nc(N3CCCN(C)CC3)nc2cc1OCCCCC(N)=O	-12%	8%	.	.	.	.
Cc1cccc2cc(C#N)c(NCc3ccccc3)nc12	-5%	?	?	?	23µM*	41
O=C1[C@@H]2Cc3c([nH]c4ccccc34)CN2C(=O)CN1CCCO	2%	-1%	3%	-2%	-13%	-2
O=C(O)[C@H]1C(=CCO)O[C@H]2CC(=O)N12	.	.	.	-5%	-3%	.
COc1ccccc1CNC(=O)C1CCCN(c2nnc(C)c3c(C)n(-c4ccccc4)nc23)C1 (configuration not stated)	21µM*	21µM*	.	.	.	.
CC1CCc2cc(F)cc3c2N1C(=O)C(C(=O)Nc1cnccn1)C3=O (configuration not stated)	0.79µM*	1µM*	.	.	.	.
CCOC(=O)N1CCN(C(=O)COC(=O)C2CCN(S(=O)(=O)c3c(Cl)cccc3Cl)CC2)CC1	-1%	-2%	?	-11%	5%	9
O=C(Nc1ccc(N2CCCCC2)cc1)c1ccc2c(c1)OCCO2	?	?	?	-2%	6%	-27
COc1ccc(NC(=O)CSc2nnc(-c3cc(C)[nH]n3)n2N)cc1	26%	1%	-4%	-2%	0%	8
CCN1C(=O)c2ccccc2Sc2ccc(NC(=O)c3ccc(C#N)cc3)cc21	16µM*	21µM*	0%	.	.	.
CC[C@@]1(O)C[C@H](O[C@H]2C[C@H](N(C)C)[C@H](O[C@H]3C[C@H](O)[C@H](O[C@H]4CCC(=O)[C@H](C)O4)[C@H](C)O3)[C@H](C)O2)c2c(cc3c(c2O)C(=O)c2c(O)cccc2C3=O)[C@H]1C(=O)OC	0.24µM*	0.21µM*	.	.	.	.
